# Data published in paper PMC7862700, “An all-to-all approach to the identification of sequence-specific readers for epigenetic DNA modifications on cytosine”.
# Columns and labels:
# Test in all cases: DAPPL (digital affinity profiling via proximity ligation, sequencing); 10 mM Tris-HCl pH 7.5, 50 mM NaCl, 1 mM DTT, 4% glycerol, room temperature, 30 min; GST-TFs on glutathione beads, 16-mer random dsDNA library, 0.1% formaldehyde crosslink after washing; high values mean tight binding
# [1] = molecular target: T1, FLI1 (Homo sapiens, UniProt Q01543 1-452); conditions: protein: recombinant; tags: N-terminal GST; dsDNA, one strand shown
# T1 sequence: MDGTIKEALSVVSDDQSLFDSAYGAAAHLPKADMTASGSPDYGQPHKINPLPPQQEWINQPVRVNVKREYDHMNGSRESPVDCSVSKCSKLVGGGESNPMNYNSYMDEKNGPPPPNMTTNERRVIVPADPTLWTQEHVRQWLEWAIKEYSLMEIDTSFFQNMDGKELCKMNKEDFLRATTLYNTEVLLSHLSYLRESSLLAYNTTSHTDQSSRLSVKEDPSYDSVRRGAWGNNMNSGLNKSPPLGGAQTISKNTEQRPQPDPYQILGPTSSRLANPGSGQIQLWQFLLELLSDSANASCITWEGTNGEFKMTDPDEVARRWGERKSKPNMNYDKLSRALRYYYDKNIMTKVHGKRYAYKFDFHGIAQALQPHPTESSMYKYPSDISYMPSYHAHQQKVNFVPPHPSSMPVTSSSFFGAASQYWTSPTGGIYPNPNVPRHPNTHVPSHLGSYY
# Procedure, shortened: (§1)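 Binding signal is each hexamer's read frequency for a factor divided by its frequency in the tag-only sample. The factors were GST-fused human transcription factors from yeast, captured on glutathione beads, DNA-barcoded and pooled with that sample. Pools were incubated with 200 nmole of a random double-stranded 16-mer DNA library in Tris/NaCl/DTT/glycerol buffer at room temperature for 30 min, then washed, crosslinked with 0.1% formaldehyde, proximity-ligated with BsaI/T4 ligase (1 h, 37 °C), PCR-amplified and sequenced on an Illumina NextSeq500.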
# [2] = molecular target: T2, ELK1 (Homo sapiens, UniProt P19419 1-428); conditions: protein: recombinant; tags: N-terminal GST; dsDNA, one strand shown
# T2 sequence: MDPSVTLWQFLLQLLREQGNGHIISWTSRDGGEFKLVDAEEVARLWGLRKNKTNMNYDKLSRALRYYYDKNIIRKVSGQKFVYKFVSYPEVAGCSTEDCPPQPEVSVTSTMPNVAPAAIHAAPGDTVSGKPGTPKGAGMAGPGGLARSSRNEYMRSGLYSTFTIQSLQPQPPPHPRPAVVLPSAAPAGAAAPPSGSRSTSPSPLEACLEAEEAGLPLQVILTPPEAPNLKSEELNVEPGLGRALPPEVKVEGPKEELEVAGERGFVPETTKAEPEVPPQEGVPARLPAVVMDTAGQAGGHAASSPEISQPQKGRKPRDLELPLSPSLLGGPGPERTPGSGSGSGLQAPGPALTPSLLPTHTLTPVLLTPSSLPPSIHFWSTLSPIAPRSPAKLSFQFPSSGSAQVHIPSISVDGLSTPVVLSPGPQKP
# Procedure, shortened: as §1
# [3] = molecular target: T3, GABPA (Homo sapiens, UniProt Q06546 1-454); conditions: protein: recombinant; tags: N-terminal GST; dsDNA, one strand shown
# T3 sequence: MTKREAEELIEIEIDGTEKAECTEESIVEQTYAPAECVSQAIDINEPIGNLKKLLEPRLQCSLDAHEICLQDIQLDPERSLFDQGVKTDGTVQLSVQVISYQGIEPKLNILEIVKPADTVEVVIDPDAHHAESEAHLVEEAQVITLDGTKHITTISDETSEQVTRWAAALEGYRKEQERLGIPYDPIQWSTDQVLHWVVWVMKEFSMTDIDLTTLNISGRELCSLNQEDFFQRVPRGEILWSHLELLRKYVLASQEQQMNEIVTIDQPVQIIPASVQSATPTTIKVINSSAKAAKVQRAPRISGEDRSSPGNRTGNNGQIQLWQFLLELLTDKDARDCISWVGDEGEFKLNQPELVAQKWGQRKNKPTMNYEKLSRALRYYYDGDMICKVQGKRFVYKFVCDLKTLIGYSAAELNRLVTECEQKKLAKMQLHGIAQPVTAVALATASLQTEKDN
# Procedure, shortened: as §1
# [4] = molecular target: T4, ERG (Homo sapiens, UniProt P11308 1-479); conditions: protein: recombinant; tags: N-terminal GST; dsDNA, one strand shown
# T4 sequence: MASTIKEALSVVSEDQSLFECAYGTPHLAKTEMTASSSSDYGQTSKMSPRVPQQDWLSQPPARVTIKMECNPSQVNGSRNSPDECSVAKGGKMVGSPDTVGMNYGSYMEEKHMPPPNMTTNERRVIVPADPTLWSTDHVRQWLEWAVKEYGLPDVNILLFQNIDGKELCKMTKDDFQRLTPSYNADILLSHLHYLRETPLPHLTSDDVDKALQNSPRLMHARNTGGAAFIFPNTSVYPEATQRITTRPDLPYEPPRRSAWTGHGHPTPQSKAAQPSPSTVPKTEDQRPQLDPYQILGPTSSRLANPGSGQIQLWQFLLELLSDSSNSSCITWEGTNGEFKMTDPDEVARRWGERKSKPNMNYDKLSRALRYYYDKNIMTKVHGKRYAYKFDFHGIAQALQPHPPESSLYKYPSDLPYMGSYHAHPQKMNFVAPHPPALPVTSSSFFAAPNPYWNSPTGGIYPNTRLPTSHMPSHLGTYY
# Procedure, shortened: as §1
# [5] = molecular target: ELF1 (Homo sapiens, UniProt P32519 1-619); conditions: protein: recombinant; tags: N-terminal GST; dsDNA, one strand shown
# Procedure, shortened: as §1
# [6] = molecular target: T5, EHF (Homo sapiens, UniProt Q9NZC4 1-300); conditions: protein: recombinant; tags: N-terminal GST; dsDNA, one strand shown
# T5 sequence: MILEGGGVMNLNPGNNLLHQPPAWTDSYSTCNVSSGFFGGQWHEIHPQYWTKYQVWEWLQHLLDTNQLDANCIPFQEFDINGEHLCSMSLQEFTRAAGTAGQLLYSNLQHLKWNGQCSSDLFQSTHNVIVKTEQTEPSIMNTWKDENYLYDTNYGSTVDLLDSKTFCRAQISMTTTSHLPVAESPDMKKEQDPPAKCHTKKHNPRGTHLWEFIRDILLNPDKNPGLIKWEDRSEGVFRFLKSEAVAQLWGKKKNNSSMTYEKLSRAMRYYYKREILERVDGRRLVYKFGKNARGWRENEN
# Procedure, shortened: as §1
# [7] = molecular target: SPI1 (Homo sapiens, UniProt P17947 1-270); conditions: protein: recombinant; tags: N-terminal GST; dsDNA, one strand shown
# Procedure, shortened: as §1
# [8] = molecular target: SPIB (Homo sapiens, UniProt Q01892 1-262); conditions: protein: recombinant; tags: N-terminal GST; dsDNA, one strand shown
# Procedure, shortened: as §1
# [9] = molecular target: T6, ELK3 (Homo sapiens, UniProt P41970 1-407); conditions: protein: recombinant; tags: N-terminal GST; dsDNA, one strand shown
# T6 sequence: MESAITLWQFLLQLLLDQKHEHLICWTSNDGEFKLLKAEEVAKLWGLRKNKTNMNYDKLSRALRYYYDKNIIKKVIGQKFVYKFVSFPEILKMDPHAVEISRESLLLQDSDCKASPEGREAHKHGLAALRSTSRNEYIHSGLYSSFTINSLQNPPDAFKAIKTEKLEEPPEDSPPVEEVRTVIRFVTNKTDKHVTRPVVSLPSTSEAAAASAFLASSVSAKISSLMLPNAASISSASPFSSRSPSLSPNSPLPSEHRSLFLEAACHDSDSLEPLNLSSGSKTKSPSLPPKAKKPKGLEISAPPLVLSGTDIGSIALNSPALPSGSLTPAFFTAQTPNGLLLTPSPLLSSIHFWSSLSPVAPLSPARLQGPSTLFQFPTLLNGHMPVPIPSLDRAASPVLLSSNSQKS
# Procedure, shortened: as §1
# [10] = molecular target: T7, FEV (Homo sapiens, UniProt Q99581 1-238); conditions: protein: recombinant; tags: N-terminal GST; dsDNA, one strand shown
# T7 sequence: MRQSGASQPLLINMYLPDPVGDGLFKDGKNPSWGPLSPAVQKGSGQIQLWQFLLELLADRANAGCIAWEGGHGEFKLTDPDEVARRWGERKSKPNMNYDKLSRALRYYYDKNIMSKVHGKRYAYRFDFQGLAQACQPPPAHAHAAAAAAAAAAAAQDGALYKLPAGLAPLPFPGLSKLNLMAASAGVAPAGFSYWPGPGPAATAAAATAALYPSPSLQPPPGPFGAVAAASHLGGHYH
# Procedure, shortened: as §1
# [11] = molecular target: ETV5 (Homo sapiens, UniProt P41161 1-510); conditions: protein: recombinant; tags: N-terminal GST; dsDNA, one strand shown
# Procedure, shortened: as §1
# [12] = molecular target: HSF1 (Homo sapiens, UniProt Q00613 1-529); conditions: protein: recombinant; tags: N-terminal GST; chain copies: 3; dsDNA, one strand shown
# Procedure, shortened: as §1
# [13] = molecular target: T8, SPIC (Homo sapiens, UniProt Q8N5J4 1-248); conditions: protein: recombinant; tags: N-terminal GST; dsDNA, one strand shown
# T8 sequence: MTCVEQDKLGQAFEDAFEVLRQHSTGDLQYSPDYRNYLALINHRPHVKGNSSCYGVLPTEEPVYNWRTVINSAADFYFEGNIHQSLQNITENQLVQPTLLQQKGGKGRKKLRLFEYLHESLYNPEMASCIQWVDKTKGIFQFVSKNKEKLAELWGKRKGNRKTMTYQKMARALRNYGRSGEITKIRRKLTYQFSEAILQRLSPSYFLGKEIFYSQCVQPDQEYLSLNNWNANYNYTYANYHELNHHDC
# Procedure, shortened: as §1
# [14] = molecular target: ELF4 (Homo sapiens, UniProt Q99607 1-663); conditions: protein: recombinant; tags: N-terminal GST; dsDNA, one strand shown
# Procedure, shortened: as §1
# [15] = molecular target: T9, ELK4 (Homo sapiens, UniProt P28324-2 1-405); conditions: protein: recombinant; tags: N-terminal GST; dsDNA, one strand shown
# T9 sequence: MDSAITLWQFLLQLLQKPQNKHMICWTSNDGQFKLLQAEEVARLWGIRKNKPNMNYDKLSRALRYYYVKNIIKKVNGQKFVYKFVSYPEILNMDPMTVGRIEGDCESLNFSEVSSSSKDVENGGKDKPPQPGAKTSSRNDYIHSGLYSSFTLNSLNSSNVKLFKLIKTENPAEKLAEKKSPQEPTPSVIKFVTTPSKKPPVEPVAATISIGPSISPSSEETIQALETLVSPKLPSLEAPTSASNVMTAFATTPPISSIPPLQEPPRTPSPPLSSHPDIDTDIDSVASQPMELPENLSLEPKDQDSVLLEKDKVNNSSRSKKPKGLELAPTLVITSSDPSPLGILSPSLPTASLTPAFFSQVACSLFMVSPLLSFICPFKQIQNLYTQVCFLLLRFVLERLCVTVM
# Procedure, shortened: as §1
# [16] = molecular target: T10, ETV2 (Homo sapiens, UniProt O00321 1-342); conditions: protein: recombinant; tags: N-terminal GST; dsDNA, one strand shown
# T10 sequence: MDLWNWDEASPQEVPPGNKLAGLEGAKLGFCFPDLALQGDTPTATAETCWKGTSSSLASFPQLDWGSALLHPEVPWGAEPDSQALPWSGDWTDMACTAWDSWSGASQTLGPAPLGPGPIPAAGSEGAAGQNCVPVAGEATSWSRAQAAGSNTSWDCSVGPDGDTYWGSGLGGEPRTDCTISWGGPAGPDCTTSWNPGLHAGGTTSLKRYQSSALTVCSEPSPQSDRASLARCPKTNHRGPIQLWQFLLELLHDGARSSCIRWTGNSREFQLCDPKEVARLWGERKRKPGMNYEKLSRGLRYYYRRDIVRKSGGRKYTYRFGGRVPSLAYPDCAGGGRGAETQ
# Procedure, shortened: as §1
# [17] = molecular target: T11, ELF3 (Homo sapiens, UniProt P78545 1-371); conditions: protein: recombinant; tags: N-terminal GST; dsDNA, one strand shown
# T11 sequence: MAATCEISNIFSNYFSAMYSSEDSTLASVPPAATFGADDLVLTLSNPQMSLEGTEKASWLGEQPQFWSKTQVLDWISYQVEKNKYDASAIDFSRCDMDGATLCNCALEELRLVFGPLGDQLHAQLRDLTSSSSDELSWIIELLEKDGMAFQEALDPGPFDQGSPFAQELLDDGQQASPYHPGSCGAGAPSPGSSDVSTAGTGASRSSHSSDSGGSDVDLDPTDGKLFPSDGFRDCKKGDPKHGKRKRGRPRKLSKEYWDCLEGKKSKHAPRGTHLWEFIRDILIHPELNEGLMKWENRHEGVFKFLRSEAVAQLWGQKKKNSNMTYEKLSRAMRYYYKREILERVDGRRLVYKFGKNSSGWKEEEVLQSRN
# Procedure, shortened: as §1
# [18] = molecular target: CRX (Homo sapiens, UniProt O43186 1-299); conditions: protein: recombinant; tags: N-terminal GST; dsDNA, one strand shown
# Procedure, shortened: as §1
# [19] = molecular target: ETV1 (Homo sapiens, UniProt P50549 1-477); conditions: protein: recombinant; tags: N-terminal GST; dsDNA, one strand shown
# Procedure, shortened: as §1
# ETV1, sequence (P50549 whole entry): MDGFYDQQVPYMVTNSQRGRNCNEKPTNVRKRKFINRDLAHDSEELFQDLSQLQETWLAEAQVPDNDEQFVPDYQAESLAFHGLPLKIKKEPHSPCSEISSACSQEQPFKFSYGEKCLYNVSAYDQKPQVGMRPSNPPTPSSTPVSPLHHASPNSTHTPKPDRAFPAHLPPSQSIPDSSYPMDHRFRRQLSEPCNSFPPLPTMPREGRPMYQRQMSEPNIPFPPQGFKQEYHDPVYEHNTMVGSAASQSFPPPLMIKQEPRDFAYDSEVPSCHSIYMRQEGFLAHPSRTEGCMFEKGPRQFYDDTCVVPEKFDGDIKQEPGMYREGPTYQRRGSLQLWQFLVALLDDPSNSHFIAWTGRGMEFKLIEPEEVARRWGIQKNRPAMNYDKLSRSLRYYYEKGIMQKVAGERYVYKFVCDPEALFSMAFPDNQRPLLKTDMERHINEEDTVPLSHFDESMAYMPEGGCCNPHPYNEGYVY
# ETV5, sequence (P41161 whole entry): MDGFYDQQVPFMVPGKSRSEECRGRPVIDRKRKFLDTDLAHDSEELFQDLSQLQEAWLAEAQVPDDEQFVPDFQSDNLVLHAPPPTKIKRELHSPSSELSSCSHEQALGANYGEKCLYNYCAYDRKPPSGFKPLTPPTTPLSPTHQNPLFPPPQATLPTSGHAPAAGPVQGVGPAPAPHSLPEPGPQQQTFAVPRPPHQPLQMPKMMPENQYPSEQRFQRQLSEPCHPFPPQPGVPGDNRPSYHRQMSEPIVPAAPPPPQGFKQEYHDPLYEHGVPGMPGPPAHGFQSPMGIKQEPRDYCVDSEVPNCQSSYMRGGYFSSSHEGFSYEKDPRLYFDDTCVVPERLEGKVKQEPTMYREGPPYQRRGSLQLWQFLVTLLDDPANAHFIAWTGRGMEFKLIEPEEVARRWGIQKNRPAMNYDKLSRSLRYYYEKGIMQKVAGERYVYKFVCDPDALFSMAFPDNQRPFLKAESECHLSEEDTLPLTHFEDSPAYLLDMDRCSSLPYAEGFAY
# CRX, sequence (O43186 whole entry): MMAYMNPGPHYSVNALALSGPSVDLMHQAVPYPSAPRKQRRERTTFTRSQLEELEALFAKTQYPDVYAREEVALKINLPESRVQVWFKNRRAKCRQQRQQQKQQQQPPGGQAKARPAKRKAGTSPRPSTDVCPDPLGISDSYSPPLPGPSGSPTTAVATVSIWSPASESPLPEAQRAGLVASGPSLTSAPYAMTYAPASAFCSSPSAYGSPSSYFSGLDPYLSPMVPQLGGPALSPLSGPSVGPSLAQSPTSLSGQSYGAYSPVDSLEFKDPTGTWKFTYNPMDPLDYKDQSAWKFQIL
# SPIB, sequence (Q01892 whole entry): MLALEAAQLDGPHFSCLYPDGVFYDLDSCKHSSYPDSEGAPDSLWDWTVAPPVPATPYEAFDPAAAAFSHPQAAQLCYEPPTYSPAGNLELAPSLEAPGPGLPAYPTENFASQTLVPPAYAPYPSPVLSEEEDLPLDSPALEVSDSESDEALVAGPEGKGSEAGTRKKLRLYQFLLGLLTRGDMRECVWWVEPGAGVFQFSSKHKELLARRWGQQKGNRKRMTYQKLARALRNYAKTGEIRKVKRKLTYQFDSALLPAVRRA
# HSF1, sequence (Q00613 whole entry): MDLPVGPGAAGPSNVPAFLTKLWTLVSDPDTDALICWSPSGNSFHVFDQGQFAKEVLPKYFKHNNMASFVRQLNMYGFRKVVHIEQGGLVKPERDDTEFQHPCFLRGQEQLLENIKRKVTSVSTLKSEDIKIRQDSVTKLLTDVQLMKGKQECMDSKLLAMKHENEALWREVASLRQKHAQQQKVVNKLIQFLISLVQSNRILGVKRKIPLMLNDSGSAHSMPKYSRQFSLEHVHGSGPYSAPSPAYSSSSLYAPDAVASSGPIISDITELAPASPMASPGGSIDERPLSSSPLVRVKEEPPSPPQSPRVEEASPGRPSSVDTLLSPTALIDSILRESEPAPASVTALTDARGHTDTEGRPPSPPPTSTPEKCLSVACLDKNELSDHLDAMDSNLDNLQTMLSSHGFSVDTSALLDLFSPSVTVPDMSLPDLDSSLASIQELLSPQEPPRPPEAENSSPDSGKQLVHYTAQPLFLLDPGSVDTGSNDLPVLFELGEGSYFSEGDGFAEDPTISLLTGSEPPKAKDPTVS
# ELF4, sequence (Q99607 whole entry): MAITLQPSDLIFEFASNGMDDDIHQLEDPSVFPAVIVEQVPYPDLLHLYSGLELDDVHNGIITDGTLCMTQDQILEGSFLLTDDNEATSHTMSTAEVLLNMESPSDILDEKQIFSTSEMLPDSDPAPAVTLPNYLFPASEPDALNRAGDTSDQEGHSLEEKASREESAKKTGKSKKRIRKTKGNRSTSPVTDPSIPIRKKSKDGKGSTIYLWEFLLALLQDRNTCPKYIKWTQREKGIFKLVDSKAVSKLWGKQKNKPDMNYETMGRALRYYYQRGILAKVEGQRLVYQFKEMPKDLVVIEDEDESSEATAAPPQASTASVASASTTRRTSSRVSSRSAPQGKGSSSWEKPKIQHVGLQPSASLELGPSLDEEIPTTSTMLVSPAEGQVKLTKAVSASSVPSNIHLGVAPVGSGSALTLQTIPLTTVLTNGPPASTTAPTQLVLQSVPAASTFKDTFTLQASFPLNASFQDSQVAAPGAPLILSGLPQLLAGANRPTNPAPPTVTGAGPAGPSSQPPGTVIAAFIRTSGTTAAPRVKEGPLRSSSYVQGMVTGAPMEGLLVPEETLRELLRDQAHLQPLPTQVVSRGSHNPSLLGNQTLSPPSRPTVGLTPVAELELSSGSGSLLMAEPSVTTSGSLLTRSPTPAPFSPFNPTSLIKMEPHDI
# ELF1, sequence (P32519 whole entry): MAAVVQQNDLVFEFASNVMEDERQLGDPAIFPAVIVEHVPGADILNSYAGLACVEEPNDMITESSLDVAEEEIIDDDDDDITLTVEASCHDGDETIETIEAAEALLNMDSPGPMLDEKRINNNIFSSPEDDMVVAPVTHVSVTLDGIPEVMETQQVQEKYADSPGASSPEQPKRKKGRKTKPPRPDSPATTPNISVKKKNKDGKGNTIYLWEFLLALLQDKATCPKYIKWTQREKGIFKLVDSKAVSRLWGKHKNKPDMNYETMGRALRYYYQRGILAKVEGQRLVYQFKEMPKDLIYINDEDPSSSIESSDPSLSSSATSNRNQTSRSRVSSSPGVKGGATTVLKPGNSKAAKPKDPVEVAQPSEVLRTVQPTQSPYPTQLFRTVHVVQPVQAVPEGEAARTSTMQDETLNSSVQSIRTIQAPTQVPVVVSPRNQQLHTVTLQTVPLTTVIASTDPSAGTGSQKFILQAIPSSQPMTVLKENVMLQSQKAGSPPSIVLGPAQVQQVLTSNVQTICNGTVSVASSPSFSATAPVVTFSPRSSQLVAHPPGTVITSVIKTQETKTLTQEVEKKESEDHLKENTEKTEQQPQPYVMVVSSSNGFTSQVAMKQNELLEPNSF
sequence,measurement,setting,value
GCTTAT,binding signal,[1],"1.33 fold enrichment (6-mer frequency, TF over GST control)"
same,binding signal,[2],"1.21 fold enrichment (6-mer frequency, TF over GST control)"
same,binding signal,[3],"1.28 fold enrichment (6-mer frequency, TF over GST control)"
same,binding signal,[4],"1.18 fold enrichment (6-mer frequency, TF over GST control)"
same,binding signal,[5],"1.28 fold enrichment (6-mer frequency, TF over GST control)"
same,binding signal,[6],"1.12 fold enrichment (6-mer frequency, TF over GST control)"
same,binding signal,[7],"1.3 fold enrichment (6-mer frequency, TF over GST control)"
same,binding signal,[8],"1.31 fold enrichment (6-mer frequency, TF over GST control)"
same,binding signal,[9],"1.16 fold enrichment (6-mer frequency, TF over GST control)"
same,binding signal,[10],"1.21 fold enrichment (6-mer frequency, TF over GST control)"
same,binding signal,[11],"1.23 fold enrichment (6-mer frequency, TF over GST control)"
same,binding signal,[12],"1.89 fold enrichment (6-mer frequency, TF over GST control)"
same,binding signal,[13],"1.42 fold enrichment (6-mer frequency, TF over GST control)"
same,binding signal,[14],"1.23 fold enrichment (6-mer frequency, TF over GST control)"
same,binding signal,[15],"1.28 fold enrichment (6-mer frequency, TF over GST control)"
same,binding signal,[16],"1.11 fold enrichment (6-mer frequency, TF over GST control)"
same,binding signal,[17],"1.29 fold enrichment (6-mer frequency, TF over GST control)"
same,binding signal,[18],"2.89 fold enrichment (6-mer frequency, TF over GST control)"
same,binding signal,[19],"1.35 fold enrichment (6-mer frequency, TF over GST control)"
